Screening results: PubChem, several laboratories
In the library only some 27% were active in any assay of this set; here they are far more common.
CYP2C9 activ – activators of human CYP2C9; recombinant CYP2C9, luciferin-H conversion, luminescence; hits give high values; factor 1 = untreated enzyme, 0 = blocked; activation factor at 5 µM; 96,000 compounds, 1.4% hits;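 active = activation factor of 2 or more for CYP2C9 at a 5 µM dose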;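 note: 0 = sulfaphenazole-blocked wells and 1 = vehicle-only wells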
Target sequence (P11712 whole entry, looked up): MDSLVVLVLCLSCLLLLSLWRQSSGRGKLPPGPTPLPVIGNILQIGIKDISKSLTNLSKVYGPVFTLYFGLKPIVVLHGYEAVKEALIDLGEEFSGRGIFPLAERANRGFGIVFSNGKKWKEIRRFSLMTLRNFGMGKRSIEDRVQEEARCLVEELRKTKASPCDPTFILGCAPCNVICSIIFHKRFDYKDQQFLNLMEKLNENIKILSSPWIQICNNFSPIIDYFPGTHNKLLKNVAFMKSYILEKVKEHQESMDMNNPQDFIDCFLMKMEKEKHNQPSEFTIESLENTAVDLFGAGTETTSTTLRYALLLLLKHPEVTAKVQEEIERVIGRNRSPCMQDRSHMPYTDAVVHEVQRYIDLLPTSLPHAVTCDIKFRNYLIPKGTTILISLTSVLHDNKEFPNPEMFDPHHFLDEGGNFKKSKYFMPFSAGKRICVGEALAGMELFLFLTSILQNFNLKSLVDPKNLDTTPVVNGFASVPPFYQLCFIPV
Cav32 inh – blocks human Cav3.2 T-type calcium channel. B-score at 10 µM. 100,000 compounds, 4% hits. O95180. Cav3.2-expressing cells, Fluo-4 calcium fluorescence FDSS; hits give low values;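 active = single-dose well whose peak fluorescence ratio is a statistical outlier from its plate by either plate-standardised score or position-corrected B-score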
CYP2C9 inh – human CYP2C9 inhibition. CYP2C9 Supersomes, luciferin-H conversion, luminescence. inhibition, % at 5 µM. 96,000 compounds, 20% hits;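 active = blocking of liver enzyme CYP2C9 beyond about 50% at 5 µM, limit read from the data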
CYP2C19 inhib – blocks human cytochrome P450 2C19; P33261; CYP2C19 Supersomes, luciferin-H EGE luminescence, 30 min; inhibition, % at 5 µM; 96,000 compounds, 21% hits; AID 778;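 active = CYP2C19 inhibition above a set limit at 5 µM in the primary screen, cut at about 50% in these data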;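 note: plate controls were negative control wells for no effect and 2.5 mM tranylcypromine positive control for full effect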
CYP2C19 activ – cytochrome P450 2C19 (human) activation; P33261; recombinant CYP2C19, luciferin-H EGE luminescence; hits give high values; 0 = fully inhibited enzyme, 1 = untreated enzyme; activation factor at 5 µM; 96,000 tested, under 10 active;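 active = activation factor of at least 2 at 5 µM in the primary screen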;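 note: 0 = wells with 2.5 mM tranylcypromine and 1 = vehicle-only wells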
Numbers without * were called inactive; . = no result shown.

SMILES	CYP2C9 activ	Cav32 inh	CYP2C9 inh	CYP2C19 inhib	CYP2C19 activ
Cc1ccc(NS(=O)(=O)c2cc(C(=O)NCc3ccccn3)ccc2Cl)cc1	0.5	0.023	55*	73*	0.3
CC(C)C(=O)Nc1nnc(CCN2CCOCC2)s1	1.2	0.51	-15	-17	1.2
Cc1cc(OCC(=O)NCCCN(C)C)cc(C)c1Br	1.2	0.024	-23	8	0.9
CCC1(C)Cc2c(sc3nc(NN)n(C)c(=O)c23)CO1 (configuration not stated)	0.1	0.19	94*	99*	0
NC(=O)c1c(NC(=O)c2ccccc2)sc2c1CCc1ccccc1-2	1.1	0.56	-7	7	0.9
CCOc1ccc(-n2c(N)c(C(=O)NCc3cccnc3)sc2=S)cc1	0.8	0.63	21	10	0.9
CCOC(=O)Cc1c(C)c2c(C)nn(-c3ccccc3)c2oc1=O	0.7	-0.39	35	11	0.9
COc1cc(NC(=O)C2CCN(S(=O)(=O)c3cccnc3)CC2)cc(OC)c1OC	0.9	-0.73	8	-6	1.1
COCCCNC(=O)Cn1cc2c(n1)CCC(C)C2 (configuration not stated)	1.2	0.11	-23	-3	1
CN(C(=O)COc1ccc(C(C)(C)C)cc1)C1CCS(=O)(=O)C1 (configuration not stated)	1.1	0.11	-9	4	1
CC(C)N(Cc1nc(-c2ccccc2)no1)C(=O)COc1ccccc1	0.4	-1.9	64*	89*	0.1
COC(=O)c1[nH]c2ccccc2c1NC(=O)CN1CCN(c2cccc(OC)c2)C(C)C1 (configuration not stated)	0.6	-3.1	35	18	0.8
Clc1ccc(OCc2nn3c(-c4ccccc4)nnc3s2)c(Cl)c1	0.8	0.69	23	3	1
C=CCNC(=O)c1c(CSc2ccccc2)noc1C(=O)NCc1ccccc1	.	-2.1	.	.	.
Cc1cc(C(=O)N2CCN(c3cccc(Cl)c3)CC2)c(C)o1	0.4	-1.8	60*	42	0.6
CCn1nnc(NC(=O)c2sc3ccccc3c2Cl)n1	.	0.52	.	.	.
Brc1ccc2c(c1)OCCOCCOc1cc(Br)ccc1OCCOCCOCCO2	0.2	-3.5	85*	88*	0.1
CC(=O)CCc1ccc(OC(=O)c2cccnc2)cc1	.	1.1	.	.	.
O=C(Nc1cccnc1)C1CC(c2ccccc2O)=NO1 (configuration not stated)	0.5	-1.5	51*	80*	0.2
Cc1cc(/C=N/n2cnnc2)c(C)n1-c1cc(Cl)ccc1Cl	0.2	-1.1	79*	100*	0
Cc1cccc(NC(=O)CNc2cc(C)ccc2C)c1	0.7	-5.8*	26	84*	0.2
CN(C)c1ccc(P(=O)(OCc2ccccc2)C(O)c2ccncc2)cc1 (configuration not stated)	0.4	.	63*	66*	0.3
CC(C)C(NC(=O)C12CC3CC(CC(C3)C1)C2)C(=O)O (configuration not stated)	0.9	0.53	5	0	1
Cc1ccc(-c2cccc(C3CC=CC4C3C(=O)N(Cc3ccccc3)C4c3ccc(C(F)(F)F)cc3)c2)cc1 (configuration not stated)	.	1.1	.	.	.
CCSc1nnc(N(CCC#N)CCC#N)s1	1.2	0.03	-19	-15	1.1
SMILES	CYP2C9 activ	Cav32 inh	CYP2C9 inh	CYP2C19 inhib	CYP2C19 activ
COc1ccc(-c2nc3n(n2)C(c2ccccc2)C2=C(CCCC2=O)N3)cc1OC (configuration not stated)	0.7	0.54	28	14	0.9
N#CCSc1nc2c(c(=O)n1Cc1ccco1)C1(CCCC1)Cc1ccccc1-2	0.5	-6.2*	50	0	1
Cc1ccc2cccnc2c1NC(=S)NC(=O)c1ccccc1	0.9	0.35	14	39	0.6
Cc1ccc(CNc2oc(-c3cccs3)nc2C#N)cc1	0.2	-1.5	78*	15	0.9
COC(=O)C1=C(C)NC(=O)C1(NS(=O)(=O)c1ccc(NC(C)=O)cc1)C(F)(F)F (configuration not stated)	0.9	0.19	8	38	0.6
CC(C)NC(=O)CSCc1c(F)cccc1Cl	.	0.85	.	.	.
Cc1ccc(-n2[nH]c(C)c(/C=N/n3c(C)nc4ccccc4c3=O)c2=O)cc1	0.4	0.9	55*	30	0.7
CCCOc1ccc(C2c3c(oc4ccccc4c3=O)C(=O)N2CCCN2CCOCC2)cc1 (configuration not stated)	0.2	-0.85	78*	54*	0.5
CCc1ccc(-c2nn(-c3ccccc3)cc2C2SCC(=O)N2Cc2ccco2)cc1 (configuration not stated)	0.3	.	67*	44	0.6
COc1ccc(NC(=O)c2ccccc2O)c(OC)c1	0.5	-0.63	53*	60*	0.4
COc1ccc(NC(=O)C2CCC(=O)N2S(=O)(=O)c2ccc(C)cc2)c(OC)c1 (configuration not stated)	1.7	0.014	-67	13	0.9
COc1ccccc1-c1cc(C(F)(F)F)n2ncc(S(=O)(=O)c3ccccc3)c2n1	0	-2.1	97*	38	0.6
Cc1ccc(SC(C)C(=O)Nc2c(C)n(C)n(-c3ccccc3)c2=O)cc1 (configuration not stated)	0.9	0.31	7	17	0.8
Oc1ccccc1C1=Nc2ncnn2C(c2ccc(F)cc2)C1 (configuration not stated)	0.5	1.3	49	57*	0.4
CCOC(=O)CSc1nc2ccc(N)cc2s1	0.8	0.048	19	46	0.5
Cc1cc(C(=O)CSc2nnnn2C)c(C)n1-c1cccc(F)c1	0.6	1.1	45	95*	0.1
COc1ccc(-c2nn(CC(=O)Nc3ccc(Cl)c(Cl)c3)c(=O)c3ccccc23)cc1	0.1	-1.8	87*	33	0.7
Cn1c(SCC(=O)N2CCCc3ccccc32)nnc1-c1cccs1	0.9	0.77	7	47	0.5
CC(=O)Nc1nonc1NC(=O)CSc1ccccn1	0.9	1.1	9	19	0.8
COC(=O)Cn1cnc2ccccc2c1=O	1	0.59	4	-3	1
O=P(O)(CCc1ccncc1)CN1CCCCC1	1.1	-0.0038	-15	-14	1.1
CCOC(=O)c1c(NC(=O)CN2CCOCC2)sc2c1CC(C)(C)OC2	0.3	-0.61	74*	50	0.5
CCc1nc(SCC(=O)Nc2ccnc3ccccc23)n[nH]1	0.8	0.17	19	2	1
COc1ccc(C/C(N)=N/OC(=O)Cc2ccc(OC)c(OC)c2)cc1	0.8	0.067	24	16	0.8
COC(=O)c1cc(-c2ccccc2)n(CC(=O)O)c1C	0.8	.	19	8	0.9
Cc1cc(C)nc(N(C#N)S(=O)(=O)c2ccccc2Cl)n1	.	1.6	.	.	.
O=C(NC1CCCCC1)c1ccc(Cn2cc(Br)cn2)o1	0.7	0.023	34	62*	0.4
Nc1nc2sc3c(c2c(=O)s1)CCCC3	0.2	-0.78	80*	44	0.6
COc1ccc(-c2csc(NCc3ccco3)n2)cc1C	0.4	-0.51	62*	81*	0.2
